Rows were chosen to be rich in hits. Some 4.2% of all compounds tested hit in one or more screens of this group.
Wnt act: Wnt/beta-catenin pathway activators, primary screen, cell-based, plate reader, single point; hit rate 1.2% among 300,000; activation, % at 9.35 µM; Wnt/beta-catenin reporter cell assay, activator; AID 743398, 2014; in the data active = activation above about 30%, passing the limit was not always enough; inconclusive = no clear call, values can overlap the other calls;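 note: 0% = neutral control wells and 100% = positive control wells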
hgDAF-12 ag: H. glycines DAF-12 receptor agonists, primary screen, cell-based, luminescence, HEK293, GAL4 fusion, UAS-luciferase. activation, % at 6.8 µM. hit rate 1.8% among 370,000. HEK293 GAL4-hgDAF12 UAS-luciferase reporter, agonist luminescence; normalized to butyrate control. AID 687014, 2013. Nuclear hormone receptor DAF-12 (Heterodera glycines), GAL4 fusion;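 active = activation above a cutoff set at the mean of all screened compounds plus 3 SD, cut at about 10% in these data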;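 note: 0% = DMSO wells and 100% = sodium butyrate wells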
DAX1 StAR inh: DAX1 (NR0B1) inhibitors on StAR promoter, primary screen, cell-based, luminescence, SF-1 (NR5A1), full-length DAX-1. HEK293T StAR-luciferase reporter, SF-1/DAX-1 repression relief. inhibition, % at 6.8 µM. hit rate 1.1% among 370,000. AID 652010, 2013;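 active = inhibition above the mean over all tested compounds plus 3 SD, cut at about 3.6% in these data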;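 note: 0% = DAX-1 cells with DMSO and 100% = cells lacking DAX-1 with DMSO; higher inhibition means more luminescence from relief of DAX-1 repression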
ssDAF12 agonist: S. stercoralis DAF-12 nuclear receptor activators, primary screen, cell-based, luminescence, HEK293, GRIP1 co-expression, lit1-tk-luc; activation, % at 6.8 µM; HEK293 ssDAF-12/GRIP1 lit1-tk-luc reporter; % of 3 µM dafachronic acid response; hit rate 1% among 370,000; Nuclear hormone receptor DAF-12 (Strongyloides stercoralis);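 active = activation above the mean over all tested compounds plus 3 SD, cut at about 0.9% in these data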;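 note: 0% = DMSO-only wells and 100% = 3 µM delta7-dafachronic acid wells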
esBAF inh: Bmi1 luciferase reporter increase in mESCs, primary screen, esBAF inhibitor project, mouse ES cells, Bmi1 luciferase knock-in, single point. AID 602393, 2012. reporter increase, % at 12.5 µM. 24 h; 100% = twice the neutral-well signal. hit rate 2% among 350,000; in the data active = activation above about 40%; inconclusive = no clear call, values can overlap the other calls;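 note: 0% = median of the plate's neutral control wells and 100% = double that signal; a rise in the Bmi1 reporter signal indicates esBAF inhibition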
hcDAF-12 act: H. contortus DAF-12 nuclear receptor activators, primary screen, cell-based, luminescence, HEK293, lit1-tk-luc reporter; hit rate 1.4% among 370,000; HEK293 hcDAF-12 lit1-tk-luc reporter; 0% DMSO, 100% Δ7-dafachronic acid; activation, % at 6.8 µM; AID 652067, 2013;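 active = activation above the mean of all tested compounds plus 3 SD, cut at about 5.5% in these data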;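 note: 100% = response to 3 µM Δ7-dafachronic acid high control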
hgDAF12 ag: H. glycines DAF-12 receptor agonists, confirmation, cell-based, luminescence, HEK293, GAL4-LBD fusion. activation, % at 6.8 µM. HEK293 GAL4-hgDAF12 luciferase reporter, agonist mode; percent of butyrate response. AID 743050, 2013. shares compounds with hgDAF-12 ag. hit rate 80% among 3,300;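 active = mean activation over triplicate wells above the hit cutoff derived from the earlier primary screen, cut at about 11% in these data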;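 note: 0% = DMSO low control and 100% = 2 mM sodium butyrate high control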
LXR ag 2: LXR agonists, Gal4 luciferase reporter, confirmation, counter-screen for hgDAF-12 agonist project, cell-based, luminescence, HEK293, H. glycines campaign; shares compounds with hgDAF-12 ag; 24 h; activation, % at 6.8 µM; 3,300 tested, under 10 active; AID 743051, 2013;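 active = mean activation of the triplicate above a set limit carried over from the primary screen, none filed active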
Target sequence (P55055 whole entry, looked up, the tested form may be a part): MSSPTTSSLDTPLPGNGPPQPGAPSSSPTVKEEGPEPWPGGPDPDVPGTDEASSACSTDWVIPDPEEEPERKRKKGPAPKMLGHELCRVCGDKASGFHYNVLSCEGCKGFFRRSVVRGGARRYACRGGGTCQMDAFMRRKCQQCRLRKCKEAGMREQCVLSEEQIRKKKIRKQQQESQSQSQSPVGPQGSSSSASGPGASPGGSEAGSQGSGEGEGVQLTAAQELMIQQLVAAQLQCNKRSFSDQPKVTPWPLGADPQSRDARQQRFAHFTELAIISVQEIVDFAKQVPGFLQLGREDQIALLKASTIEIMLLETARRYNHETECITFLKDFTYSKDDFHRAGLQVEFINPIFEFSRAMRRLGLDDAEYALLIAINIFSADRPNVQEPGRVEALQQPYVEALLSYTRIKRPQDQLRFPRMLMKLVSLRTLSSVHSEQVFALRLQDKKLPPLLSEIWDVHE
The depositor's hits bear a star; ? = inconclusive; / = not tested or not shown.

SMILES	Wnt act	hgDAF-12 ag	DAX1 StAR inh	ssDAF12 agonist	esBAF inh	hcDAF-12 act	hgDAF12 ag	LXR ag 2
Cc1ccc(OCc2cc(C(=O)NCC(C)c3ccccc3)no2)cc1C (configuration not stated)	-2	1	-1	-1	/	0	/	/
COc1ccc(-c2cnc3c(c2)C(=O)N([C@@H](C)CO)C[C@H](C)[C@@H](CN(C)C(=O)C2CCC2)O3)cc1	/	/	/	/	3	/	/	/
Cc1noc(C)c1NC(=O)Nc1ccc2c(c1)C(=O)N([C@@H](C)CO)C[C@@H](C)[C@H](CN(C)C(=O)Nc1ccc(F)cc1)O2	/	/	/	/	0	/	/	/
COc1ccc(C(=O)NCCSC2CCCCC2)cc1	/	16*	2	0	/	3	11*	0
COc1ccc2c(c1)CC/C2=N\OC(=O)c1cccc(C)c1	14	14*	2	0	/	2	17*	1
CCCn1cc(NC(=O)c2cc(-c3ccccc3)on2)cn1	/	22*	0	-1	53*	0	20*	0
CCCCCC1(C)NC(=S)N(c2ccccc2)N1 (configuration not stated)	0	-1	0	-1	/	1	/	/
COc1ccc(S(=O)(=O)N(C)C[C@@H]2Oc3ccc(NS(=O)(=O)c4c(C)noc4C)cc3C(=O)N([C@@H](C)CO)C[C@@H]2C)cc1	/	/	/	/	2	/	/	/
CNC[C@H]1OCCCC[C@@H](C)Oc2ccc(NC(=O)Nc3c(C)noc3C)cc2C(=O)N([C@H](C)CO)C[C@H]1C	/	/	/	/	0	/	/	/
CCC(=O)Nc1nnc(-c2cccs2)s1	-2	7	0	-1	/	-1	/	/
CCOc1ccc(-c2ccc(SCC(=O)Nc3nnc(C)s3)nn2)cc1	2	13*	4.3*	0	-11	1	17*	1
O=C(C[C@H]1C[C@H]2c3cc(NC(=O)NC4CCCC4)ccc3O[C@H]2[C@@H](CO)O1)NCC1CC1	/	/	/	/	10	/	/	/
Cc1ccc(C2=N/C(=C\N(C)C)C(=O)O2)cc1	/	15*	0	-1	29	0	10	0
O=C1NC(=O)C(=Cc2ccc(Cl)cc2Cl)S1	39*	18*	4.4*	1	/	3	14*	1
CNC(=O)C[C@@H]1CC[C@@H]2[C@H](COC[C@H](O)CN2Cc2ccncc2)O1	/	/	/	/	-1	/	/	/
CCCC(=O)Nc1sc(C)c(-c2ccc(OC)cc2)c1C#N	/	-3	0	-2	/	-1	/	/
O=C(COC(=O)c1ccc(S(=O)(=O)N2CCCCC2)cc1)NC1CCCCC1	/	3	0	-1	3	-1	/	/
O=C(CN1CCOCC1)NCC[C@H]1CC[C@@H](NC(=O)Nc2ccc(C(F)(F)F)cc2)[C@H](CO)O1	/	/	/	/	-2	/	/	/
O=C(NCc1ccncc1)Nc1ccc2c(c1)OCO2	-1	2	0	-1	/	-1	/	/
COc1cccc(C(C)(O)c2nc(-c3ccc4ccccc4c3)cs2)c1 (configuration not stated)	8	5	-1	-1	16	-1	/	/
NC(=S)N1OC[C@@H]2COc3ccc4ccccc4c3[C@@H]21	0	21*	-1	-1	-10	3	8	0
C[C@@H]1CCCCO[C@@H](CN(C)Cc2ccc(C(F)(F)F)cc2)[C@H](C)CN([C@H](C)CO)C(=O)c2cc(N(C)C)ccc2O1	/	/	/	/	0	/	/	/
Brc1ccc(-c2csc(N3CCOCC3)n2)cc1	17	19*	4.1*	0	/	3	11*	1
COC(=O)C1CCN(C(=O)c2oc3c(Cl)cc(C)cc3c2C)CC1	47*	14*	2	0	26	4	16*	1
O=C(O)CC1=C(Nc2ccccc2)C(=O)N(c2ccccc2)C1c1ccc(F)cc1 (configuration not stated)	-1	18*	2	-1	79*	3	11*	0

High-throughput results (PubChem)
